Compound activity (PubChem)
Tgondii IFNg: blocks Toxoplasma gondii growth in the presence of IFN-gamma; activity change, negative = inhibition, % (test concentration not listed); actives 3.8% (n = 69,000); Toxoplasma gondii growth in IFN-gamma-treated host cells; hits give low values; in the data active = activity change below about -70%, passing the limit was not always enough;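 also: host cells are HeLa cells infected with Toxoplasma gondii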
Each line names hits and unclear results; the compound was inactive in the other large screens; ! = a repeat was not active. Only a selection was taken, and hits are over-represented in it overall.

O=C(Cc1ccc(F)cc1)N1CCn2cc(Cn3cncn3)nc2C1	none
C/C=C/c1ccc(C2[C@H]3CNC[C@@H]2N3C(=O)NCCC)cc1 (stereo partly specified)	none
O=C(Cn1ncc2c(N3CCCCCC3)ncnc21)NCc1ccc(F)cc1	Tgondii IFNg -99
O=C(NCCc1csc(-c2ccc(Cl)cc2)n1)c1ccccc1F	none
O=C(c1ccncc1)N1CCCC2(CCCN2Cc2cccc(Cl)c2)C1 (stereo unspecified)	none
COCCNc1c(C(=O)OC)c(=O)[nH]c2ccc(F)cc12	none
O=C(Nc1cccc(F)c1)c1c(O)c2cccnc2n(-c2ccccc2)c1=O	none
CO[C@H]1CN(C)C(=O)c2cc(NC(=O)c3cnccn3)ccc2OC[C@H](C)NC[C@@H]1C	none
CCS(=O)(=O)N1CCC2(CC1)OC(=O)C(C)=C2C(=O)N1CCc2ccccc2C1	none
Clc1ccc(CCC(Cn2ccnc2)Sc2c(Cl)cccc2Cl)cc1 (stereo unspecified)	Tgondii IFNg -86
COc1ccc(CCNc2ncnc3c2cnn3-c2ccccc2)cc1OC	none
CC(=O)NCC(=O)N1CC2(CCCC2)c2cc(-c3ccc(C(N)=O)cc3)ccc21	none
CSc1nsc(SC)c1C(=O)NCc1ccc2c(c1)OCO2	none
Clc1ccc(C(Cn2ccnc2)OCc2csc3c(Cl)cccc23)c(Cl)c1 (stereo unspecified)	Tgondii IFNg -79.2
CCc1noc(-c2cc(=O)n(CC(=O)NCc3ccc(SC)cc3)c3ccccc23)n1	none
Fc1cccc(CNc2nc(-c3nnc(-c4ccc(Cl)cc4)o3)nc3ccccc23)c1	none
O=C(Cc1cccc(F)c1)N1CCn2cc(Cn3cncn3)nc2C1	none
CCCc1ncc(-c2ccncc2C)c(C2CCCN2C(=O)c2sc(NC)nc2C)n1 (stereo unspecified)	none
C[C@]12CC[C@H](O)CC1=CCC1C2CC[C@]2(C)C(n3cnc4ccccc43)=CCC12 (stereo partly specified)	none
CC(C)(C)Cn1c(N)nc2ccc(-c3[nH]c(C(C)(C)C)nc3-c3ccc(F)cc3)nc21	Tgondii IFNg -83.1
O=C(Nc1nc2ccccc2s1)c1c(O)c2c([nH]c1=O)CCCC2	none
Cc1cccc(C(=O)N2CCc3onc(COCC4CC4)c3C2)c1	none
CCCCC(CC)CN=C(N)NC(N)=NCCCCCCN=C(N)NC(N)=NCC(CC)CCCC (stereo unspecified)	Tgondii IFNg -79
CCCn1ccc(C(=O)N2CCCCC2c2nnc(C3CCN(C(=O)CC)CC3)o2)n1 (stereo unspecified)	none
CC(C)C(=O)C1c2c(ncn2C(C)C)CCN1C(=O)c1cccnc1 (stereo unspecified)	none
c1cc(-c2cnccn2)c2cccnc2c1	none
Cc1nc2ccccn2c(=O)c1CCN1CCC(C(=O)c2ccc(F)cc2)CC1	none
CC(CCNC(=O)C(C)n1c2ccccc2c2cnn(C)c(=O)c21)N1CCCC1 (stereo unspecified)	none
COc1ccc(CN(C(=O)c2cc(-c3ccc(C)cc3)on2)C2CCN(C)CC2)cc1	Tgondii IFNg -76
CCC(CC)C(=O)Nc1cc(Cl)ccc1OC	none
COc1ccc(C(=O)NCCc2sc(-c3ccc(F)cc3)nc2C)cc1	none
C[C@@H]1CCCCO[C@@H](CN(C)Cc2ccncc2)[C@H](C)CN([C@H](C)CO)C(=O)c2cc(NS(=O)(=O)c3ccc(Cl)cc3)ccc2O1	Tgondii IFNg -104.6
CC(C)COc1ccc(-c2noc(-c3c(O)c4ccccc4n(C)c3=O)n2)cc1	none
CC1CCN(c2cncnc2-n2cc(NC(=O)C3CCCC3)cn2)CC1	none
CCC(C)N(Cc1cccnc1)C(=O)c1cccc(NC(=O)c2ccoc2C)c1 (stereo unspecified)	none
O=C(C1CCC1)N1CCC[C@@H]1Cn1nnc(-c2cccnc2)n1	none
O=S(=O)(Cc1noc(-c2cc(Cl)cc(Cl)c2)n1)c1ccc(Cl)cc1	Tgondii IFNg -87.5
CN(C)C(=O)C1OC2(CCN(Cc3ccco3)CC2)c2ccccc21 (stereo unspecified)	none
COc1ccc(-c2nc(Cn3nnc(-c4nc(-c5ccccc5OC)no4)c3C)c(C)o2)cc1	none
Cc1ccc(NC(=O)Cn2c(=O)ccc3cc(S(=O)(=O)N4CCC(C)CC4)ccc32)cc1Cl	Tgondii IFNg -93
Cc1cc(C)cc(C(=O)NCCc2csc(-c3ccc(F)cc3)n2)c1	Tgondii IFNg -82
O=C(CN1C(=O)CCc2cc(Br)ccc21)NCc1ccc(F)cc1	none
COc1cccc(C(=O)NCCc2csc(-c3cccc(F)c3)n2)c1	none
CCOc1ccc(-c2cc3c(=O)n(Cc4nc(-c5ccc(C)cc5)oc4C)ccn3n2)cc1	none
COc1ccc(C2(C(=O)N3CCC(n4nc(-c5ccsc5)ccc4=O)CC3)CC2)cc1	Tgondii IFNg -95
Cc1ncc(CN2CCN(Cc3cccc(F)c3)CC2)n1C	none
C=CCn1c(=O)c(-c2nc(-c3ccc(OC(C)C)cc3)no2)c(O)c2ccccc21	none
Cc1cnn(Cc2nc(-c3ccc(NC(=O)c4cccc(Cl)c4)cc3)oc2C)c1	none
COCCN1CCC2(CC1)CC(NC(=O)C1CC1)c1ccccc12 (stereo unspecified)	none
CO[C@@H]1CN(C(=O)Cc2ccsc2)[C@H]2CCCO[C@@H]12	none
O=C(NCCN1CCCCCC1)c1nc(-c2ccc(Cl)cc2)n2c1CCCCC2	none
Nc1nc(Nc2ccc(S(N)(=O)=O)cc2)nn1C(=O)c1c(F)cccc1F	Tgondii IFNg -72
Cc1ccc(CNC(=O)Nc2ccc(-c3nc(-c4ccc(C)cc4C)co3)cc2)cc1	none
CO[C@@H]1CN(C)C(=O)c2ccc(NC(=O)c3ccc4c(c3)OCO4)cc2OC[C@@H](C)N(Cc2ccc3c(c2)OCO3)C[C@H]1C	Tgondii IFNg -80
COc1ccc(CN(C)c2ccc(-c3nccn3C)nn2)cc1OC	none
Cn1nc(CC2CCN(Cc3ccncc3)CC2)n(-c2ccccc2)c1=O	none
C[C@]12CCC3C(CC=C4C[C@@H](O)CC[C@@]43C)C1CCC2[C@]1(C)CCC(=O)O1 (stereo partly specified)	none
CCN1C[C@H]2[C@@H](OC)CCN(S(=O)(=O)c3cn(C)cn3)[C@H]2C1	none
COc1ccc(-n2c(Cc3c(C)n[nH]c3C)n[nH]c2=O)c(C)c1	none
CCc1ccc(C(=O)Nc2ccc(-c3nc(Cn4cccn4)c(C)o3)cc2)cc1	none
C/C(=N\N=C1\NC(=O)C(CC(=O)Nc2ccc(Cl)cc2)S1)c1ccco1 (stereo unspecified)	none
Cc1nc2nc(-c3ccc(NC(=O)C(C)N4CCCC4=O)cc3)cn2nc1C (stereo unspecified)	none
O=C(NCc1ccc(-n2cccc2)cc1)c1ccc(Br)o1	none
CC(=O)Nc1ccc(S(=O)(=O)Nc2nc3ccccc3nc2Nc2ccc(C)cc2)cc1	none
Cc1cc(C)n(-c2c(Cl)cc(C(F)(F)F)cc2Cl)n1	none
O=C(NCCc1csc(-c2cccc(F)c2)n1)c1ccc(F)cc1	none
CC(Cc1cccnc1)n1ccnc1-c1cccnc1 (stereo unspecified)	none
Cc1c(F)cccc1NC(=O)CNCCc1csc(-c2cccnc2)n1	none
O=C(c1ccncc1)N1CCCC(c2nc(-c3cccnc3)no2)C1 (stereo unspecified)	none
Cc1nn(Cc2nc(-c3ccccc3)no2)c(C)c1Br	none
CN(C)Cc1ccc(S(=O)(=O)n2ccc(/C=C/C(=O)NO)c2)cc1	Tgondii IFNg -81
Cc1ccc(NC(=O)Cn2ncc3c(N4CCCCCC4)ncnc32)cc1F	Tgondii IFNg -101
Fc1cnc(N2C[C@@H]3COC[C@]3(COCc3ccccn3)C2)nc1	none
CN(C)c1nc(-c2cnn(C)c2)nc2c1CN(Cc1cccs1)CC2	none
Cc1ccc(C(=O)NCCc2sc(-c3ccc(F)cc3)nc2C)cc1	none
CC(=O)NCC(=O)N1C[C@@H]2OCC(=O)N(CC3CCCC3)[C@H]2C1	none
